{"source": "PubChem BioAssay AID887", "about": "(National Center for Advancing Translational Sciences (NCATS), 2007)", "note": "The whole screen tested about 74,000 compounds, of which about 1,100 (1.5%) were called active. About 5% were inconclusive and are not listed. Calls follow the shape of the dose curve; as a rule, active = well fitted inhibition curve with a large enough effect; inconclusive = small, poorly fitted or top-dose-only effect; inactive = no such curve, though single readings can be large or run the other way. This excerpt belongs to a sample that is enriched for actives. % is scaled to controls: 0 for no effect and ±100 for the full control effect; potency is read from the fitted curve at half-maximal effect.", "data": [{"biological_target": "Polyunsaturated fatty acid lipoxygenase ALOX15 (Homo sapiens) (UniProt P16050)", "sequence (P16050 whole entry, looked up)": "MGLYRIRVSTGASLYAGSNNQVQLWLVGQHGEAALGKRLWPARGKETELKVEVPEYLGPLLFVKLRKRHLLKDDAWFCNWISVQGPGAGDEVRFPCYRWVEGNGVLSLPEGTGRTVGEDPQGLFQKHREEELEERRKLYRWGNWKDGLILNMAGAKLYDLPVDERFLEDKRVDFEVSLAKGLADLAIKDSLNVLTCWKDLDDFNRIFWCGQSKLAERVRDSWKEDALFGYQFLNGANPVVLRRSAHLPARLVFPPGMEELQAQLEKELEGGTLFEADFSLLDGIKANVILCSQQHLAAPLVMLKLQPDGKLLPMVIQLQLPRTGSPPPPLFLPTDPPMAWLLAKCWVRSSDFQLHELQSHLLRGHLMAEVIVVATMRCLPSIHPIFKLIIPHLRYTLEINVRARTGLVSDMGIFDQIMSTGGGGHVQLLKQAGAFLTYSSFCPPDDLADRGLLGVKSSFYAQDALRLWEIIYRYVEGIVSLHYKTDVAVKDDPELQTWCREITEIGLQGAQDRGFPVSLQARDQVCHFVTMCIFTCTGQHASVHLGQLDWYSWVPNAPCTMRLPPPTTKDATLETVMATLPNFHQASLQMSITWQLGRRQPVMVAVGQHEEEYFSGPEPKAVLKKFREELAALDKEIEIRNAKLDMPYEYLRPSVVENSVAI", "assay": "qHTS Assay for Inhibitors of 15-hLO (15-human lipoxygenase); also: nearly all actives have a fitted effect of over 55% in size", "settings": "purified 15hLO-1, xylenol orange hydroperoxide absorbance; series mostly up to 57.1 µM; activity change, negative = inhibition: at the top concentration", "description": "Assay Overview: NIH Molecular Libraries Screening Centers Network [MLSCN] NIH Chemical Genomics Center [NCGC] MLSCN Grant: MH081283-01A1 PI Name: Holman, T.R., University of California, Santa Cruz Human lipoxygenase 15hLO-1 is a member of the closely related lipoxygenase family of enzymes which catalyze the site-specific oxidation of arachidonic acid to various hormone precursor molecules and as such is a candidate for drug development in a variety of disease areas, such as cancer and inflammation. Inhibition of 15hLO-1 activity was screened by utilizing arachidonic acid as a substrate. The extent of hydroperoxide product formation was measured by a secondary chromogenic reaction in which xylenol orange (XO, Sigma-Aldrich, cat. number 39,818-7) reacts with the ferric ions produced from the reaction between the hydroperoxide and ferrous ions. The Fe(III)-XO complex is characterized with red-shifted absorbance at 560 nm. A purified preparation of human 15hLO-1 was supplied by Professor Ted Holman, University of California, Santa Cruz.\nAssay Protocol: Buffer: 25 mM Hepes pH 7.5, 0.01% Triton X-100. Reagents/Controls: Buffer in columns 3 and 4 as negative control (no enzyme). Substrate solution: 50 uM arachidonic acid (Sigma-Aldrich, St. Louis, MO) final concentration dispensed throughout the plate. Enzyme: 40 nM 15hLO-1 final concentration in columns 1, 2, 5-48. Column 1 is neutral (100% activity). Column 2 contained pin-transferred titration of NDGA (nordihidroguaiaretic acid, Sigma-Aldrich, N 5023, top concentration 10 mM in DMSO, then 1:2 dilution in duplicate). (Dilution factor: 23 nL into 4 uL.) Chromogenic detection reagent (divalent iron/xylenol orange, Fe-XO): 200 uM xylenol orange plus 300 uM ferrous ammonium sulfate prepared freshly in 50 mM sulfuric acid. Assay Steps: Three uL of enzyme were dispensed to 1536-well Greiner black clear bottom plates. Compounds and controls (23 nL) were transferred via Kalypsys PinTool. The plates were incubated for 15 min at room temperature, and then 1 uL of substrate solution was added to start the reaction. After room temperature incubation for 6 minutes, 4 uL of Fe-XO solution was added to each well followed by a short spin (1000 rpm, 15 sec) and the plates were then incubated for 30 min. The absorbance at 405 and 573 nm were measured using ViewLux (Perkin-Elmer) High-throughput CCD imager and absorbance protocol settings. The 573-to-405 absorbance ratio was used to compute reaction progress.", "values": [{"molecule": "CCOC(=O)Cn1c(N)c(C(=O)OC)sc1=S", "activity change, negative = inhibition": "-20.2% (inactive)"}, {"molecule": "COCC(=O)N1CCC2(CCCN(c3ccccc3)C2)CC1", "activity change, negative = inhibition": "-7.85% (inactive)"}, {"molecule": "CC(=O)OCC(=O)[C@@]1(O)CCC2C3CCC4=CC(=O)CC[C@]4(C)C3C(=O)C[C@]21C", "note": "(stereo partly specified)", "activity change, negative = inhibition": "3.23% (inactive)"}, {"molecule": "CC(=O)OCC1OC(C#Cc2ccccc2Cl)C=CC1OC(C)=O", "note": "(stereo unspecified)", "activity change, negative = inhibition": "-0.11% [at 11.4 µM] (inactive)"}, {"molecule": "Cn1c(=O)n2n(c1=O)[C@H]1[C@H](O)[C@H]3O[C@H]3C(=O)[C@H]1CC2", "activity change, negative = inhibition": "-1.89% [at 11.4 µM] (inactive)"}, {"molecule": "CCC(CCC(C)C1CCC2C3CC=C4CC(O)CC[C@@]4(C)C3CC[C@@]12C)C(C)C", "note": "(stereo partly specified)", "activity change, negative = inhibition": "-3.31% (inactive)"}, {"molecule": "CCN(CC)c1ccc2oc(=O)c(C)nc2c1", "Potency": "25.1 µM (active)"}, {"molecule": "COc1ccc(/C=C/NC(=O)c2ccc(OC)cc2)cc1", "activity change, negative = inhibition": "-5.84% [at 11.4 µM] (inactive)"}, {"molecule": "CN(C)CCCCNC(=O)c1ccc(Cc2nc3ccccc3[nH]2)cc1", "activity change, negative = inhibition": "0.142% (inactive)"}, {"molecule": "CCOCCCN1C(=O)CN(C2CCCCC2)C(=O)C1c1ccc(OCC)c(OC)c1", "note": "(stereo unspecified)", "activity change, negative = inhibition": "2.68% (inactive)"}, {"molecule": "COc1ccc(/C=C/C(=O)c2ccc(OC)cc2O)cc1", "activity change, negative = inhibition": "-1.36% [at 11.4 µM] (inactive)"}, {"molecule": "N#Cc1ccc(COC(=O)Cn2nnc(-c3ccccc3)n2)cc1", "activity change, negative = inhibition": "-11.8% (inactive)"}, {"molecule": "COc1ccc(OCc2ccc(-c3nc4ccccc4c(=O)n3N)o2)cc1", "activity change, negative = inhibition": "-1.39% (inactive)"}, {"molecule": "CC1(C)OC(C(O)(c2ccccc2)c2ccccc2)C(C(O)(c2ccccc2)c2ccccc2)O1", "note": "(stereo unspecified)", "activity change, negative = inhibition": "14.5% [at 11.4 µM] (inactive)"}, {"molecule": "CC(C)CCNc1nc(N2CCCC2)c2c(c1C#N)CCN(C)C2", "activity change, negative = inhibition": "-17.6% (inactive)"}, {"molecule": "CC1(C)OC2CC(=O)OC[C@@]23C1CC(=O)[C@]1(C)C3CC[C@@]2(C)C(c3ccoc3)OC(=O)C3O[C@@]321", "note": "(stereo partly specified)", "activity change, negative = inhibition": "2.09% (inactive)"}, {"molecule": "CN(CCOc1ccc(CC2SC(=O)NC2=O)cc1)c1ccccn1", "note": "(stereo unspecified)", "activity change, negative = inhibition": "1.32% (inactive)"}, {"molecule": "C=C(C)C1CC=C(C)C(O)C1", "note": "(stereo unspecified)", "activity change, negative = inhibition": "-3.82% (inactive)"}, {"molecule": "CC1CCCCN1CCCNC(=O)c1ccc(-n2c(=O)c(=O)[nH]c3ccccc32)cc1", "note": "(stereo unspecified)", "activity change, negative = inhibition": "-1.94% (inactive)"}, {"molecule": "CC/C=C/C/C=C/C/C=C/CCCCCCCC(=O)OCC", "Potency": "2.51 µM (active)"}, {"molecule": "Cc1cnc(CNc2cc(-c3c(C)noc3C)ncn2)cn1", "activity change, negative = inhibition": "11% (inactive)"}, {"molecule": "Cc1ccc(C)c(NC(=O)CSc2nnc(Cc3cccn3C)n2-c2ccc(F)cc2)c1", "activity change, negative = inhibition": "-17.4% (inactive)"}, {"molecule": "COc1ccc(OC)c(Nc2nc(-c3ccc(O)c(O)c3)cs2)c1", "Potency": "0.126 µM (active)"}, {"molecule": "Oc1ccc(-c2csc(Nc3cccnc3)n2)cc1", "activity change, negative = inhibition": "-7.34% (inactive)"}, {"molecule": "N#CC1=C(N)Oc2c(sc3ccccc23)C1c1ccco1", "note": "(stereo unspecified)", "Potency": "3.98 µM (active)"}, {"molecule": "CC(=O)OCC(=O)C1CCC2C3CCC4=CC(=O)CC[C@@]4(C)C3CC[C@]12C", "note": "(stereo partly specified)", "activity change, negative = inhibition": "-4.9% (inactive)"}]}]}
